# Source: publication PMC11062922 (Nature Chemical Biology, 2023)
# Assays:
# DAPK3 = details: read-out: apparent Kd; compound concentrations:100 nM and 1000 nM (sheet 'Lestaurtinib' of Supplementary Table 1),run:Lestaurtinib_02443_R1,Plate:MR009; n = 1
# RIPK3 = tested on: RIPK3; design: species or system human, MV4-11 + K-562 + COLO205 + SK-N-BE2 + OVCAR-8; details: read-out: apparent Kd; compound concentrations: 100 nM and 1000 nM (sheet 'Samples'), CATDS: 0.41855483652365999; n = 1
# RAB5C = tested on: RAB5C; design: species or system human, MV4-11 + K-562 + COLO205 + SK-N-BE2 + OVCAR-8; details: read-out: apparent Kd; compound concentrations: 100 nM and 1000 nM (sheet 'Samples'), CATDS: 1; n = 1
molecule,measurement,setting,value
Lestaurtinib,potency estimated from few doses,DAPK3,1580 nM
c1ccc(Oc2ccc(Nc3ccnc4ccc(-c5ccccn5)cc34)cc2)cc1 [GW407034X],potency estimated from few doses,RIPK3,429 nM
Fc1ccc(-c2c(-c3ccncc3)n(CCN3CCOCC3)c3cccnc23)cc1 [RO1154507-000],potency estimated from few doses,RAB5C,223 nM
